# Only some compounds are listed: those with a hit (about 1.9% of all), similar ones and a draw of the others.
# Measles CPE: compounds protecting cells from measles virus cytopathic effect, primary screen, measles RdRp inhibitor project, single point, MLSMR library, absorbance. Measles virus-infected cells, CPE protection. protection (pct of control), % at 4 µM. 1.5% of 140,000 active. AID 841, 2007; in the data active means protection mostly above about 24%, no sharp cut-off; inactive means mostly below about 26%
# cytoskel mod: modifiers of F-actin cytoskeleton organization, primary screen, imaging, HUVEC, phalloidin staining, high-content imaging | HUVEC TNFa F-actin phalloidin imaging | 0.18% of 91,000 active | inhibition, % at 2 µM | AID 836, 2007;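 active means inhibition above the batch mean plus 3 SD and confirmed as a hit by visual image inspection, cut at about 30% in these data, passing the limit was not always enough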
# sEH inhibitor: soluble epoxide hydrolase inhibitors, primary screen, biochemical, human sEH | inhibition, % at 2 µM | 0.34% of 91,000 active | Bifunctional epoxide hydrolase 2 (Homo sapiens), P34913 | AID 707, 2007 | recombinant human sEH enzymatic activity assay; in the data active means inhibition above about 80%
# Target sequence (P34913 whole entry, looked up): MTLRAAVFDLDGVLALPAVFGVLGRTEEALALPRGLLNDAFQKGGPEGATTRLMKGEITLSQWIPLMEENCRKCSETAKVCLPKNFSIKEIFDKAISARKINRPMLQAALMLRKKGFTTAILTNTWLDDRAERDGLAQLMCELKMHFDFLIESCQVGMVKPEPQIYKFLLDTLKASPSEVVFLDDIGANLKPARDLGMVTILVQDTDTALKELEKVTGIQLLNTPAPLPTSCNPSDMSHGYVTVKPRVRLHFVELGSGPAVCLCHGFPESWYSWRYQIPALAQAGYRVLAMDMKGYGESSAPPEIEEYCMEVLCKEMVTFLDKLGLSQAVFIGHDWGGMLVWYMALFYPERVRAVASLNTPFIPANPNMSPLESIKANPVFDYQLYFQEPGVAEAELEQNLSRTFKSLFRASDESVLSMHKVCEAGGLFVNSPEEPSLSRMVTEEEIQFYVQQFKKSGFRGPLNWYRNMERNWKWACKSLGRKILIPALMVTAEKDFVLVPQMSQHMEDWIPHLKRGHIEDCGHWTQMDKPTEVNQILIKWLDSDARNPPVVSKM
# sEH act: soluble epoxide hydrolase activators, primary screen, biochemical, human sEH | purified human sEH enzymatic activity, activator screen | Bifunctional epoxide hydrolase 2 (Homo sapiens), P34913 | activation, % at 2 µM | 0.04% of 91,000 active; in the data active means activation above about 37%
# Candida biofilm: clotrimazole potentiators killing Candida biofilms, primary screen, with clotrimazole, Alamar Blue; C. albicans biofilm + clotrimazole; inhibition, % at 6 µM; 0.14% of 85,000 active; AID 834, 2007;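 active means inhibition above 20%; inactive means inhibition below 20%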;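 further: preformed 24 hr biofilms exposed to compound for 48 hr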
# Hits are given with their value; i = inactive; nt = no result given; + = active, no number.
SMILES,Measles CPE,cytoskel mod,sEH inhibitor,sEH act,Candida biofilm
O=C(CN1CCC(O)(c2ccccc2F)CC1)NCCc1c[nH]c2ccccc12,i,i,i,i,i
CCn1ncc(Br)c1C(=O)Nc1ccc(C(=O)OC(C)C)cc1,38.3,i,i,i,i
COc1ccc(CNC(=O)C2CC(c3ccccc3[N+](=O)[O-])=NO2)cc1 (stereo unspecified),36,nt,i,i,nt
O=C(Nc1ccc(Cl)c(Cl)c1)N1CCSCC1,i,i,82,i,i
CCOC(=O)COc1ccc(/C=C2\NC(=S)N(CC)C2=O)cc1,i,nt,nt,nt,nt
Cc1ccc(-c2nnc(Sc3nc4ccccc4o3)c3ccccc23)cc1,i,nt,i,i,nt
Cc1ccc(N(CC(=O)N/N=C/c2cccc(Br)c2)S(C)(=O)=O)cc1,i,nt,nt,nt,nt
COc1ccc(Nc2nc(NCc3ccco3)nc(N/N=C/c3ccc(O)cc3)n2)cc1,i,nt,nt,nt,nt
Cn1c(=O)[nH]c(NC2CCCCC2)c([N+](=O)[O-])c1=O,i,nt,nt,nt,nt
Cc1cc(NC(=O)CSc2nc3sc(C)c(C)c3c(=O)n2C2CCCC2)no1,i,i,i,i,i
O=C(CSCc1c(F)cccc1Cl)NCc1cccnc1,i,nt,nt,nt,nt
Cc1cc(C(=O)CSc2nnnn2C)c(C)n1CCc1ccc(Cl)cc1,i,i,i,i,i
CCOC(=O)CNC(=O)c1cn(CC)c(=O)c2cc(OC)c(OC)cc12,i,nt,nt,nt,i
O=c1cc(O)c2c(=O)n(-c3ccccc3)c3c(c2o1)CCCCCC3,35.8,nt,nt,nt,nt
CC(=O)Nc1sc(N)nc1-c1ccccc1,35.0,i,i,i,i
Cc1nn(Cc2c(Cl)cccc2Cl)c(C)c1NC(=O)c1cc(C(C)C)on1,52,i,i,i,i
Cc1cccc2sc(NC(=O)CSCc3ccccc3)nc12,i,i,i,i,50
Cc1cc(C)cc(NC(=O)N2CCC(c3nc4ccccc4o3)CC2)c1,i,i,i,i,i
Cc1nc(SCC(=O)Nc2ccc3c(c2)OCO3)c(C#N)c2c1CCCC2,42.2,i,nt,nt,i
Cc1cc(C(=O)NP(=O)(N2CCOCC2)N2CCOCC2)c(C)n1-c1ccc(N(C)C)cc1,i,nt,nt,nt,nt
Cc1noc(C)c1S(=O)(=O)N1CCC(C(=O)N2CCC(N3CCCCC3)CC2)CC1,i,i,i,i,22
COc1ccc(CC(=O)Nc2ccc(-c3nnc(-c4ccccc4)o3)cc2)cc1OC,i,i,i,i,i
O=C1CC(N(Cc2ccc3c(c2)OCO3)C(=O)Nc2ccc(F)cc2)C(=O)N1c1ccccc1 (stereo unspecified),i,i,i,i,i
O=C1CC(c2ccc(F)cc2)CC(O)=C1C=NCCN1CCN(C(=O)Nc2ccccc2)CC1 (stereo unspecified),i,i,i,i,i
COc1ccc(Cn2c(CCCO)nc3ccccc32)cc1OC,i,i,i,i,i
SMILES,Measles CPE,cytoskel mod,sEH inhibitor,sEH act,Candida biofilm
COc1cc(NC(=S)N2CCN(c3ccccn3)CC2)cc(OC)c1,31,nt,nt,nt,nt
O=C(Nc1ccc(N2CCOCC2)cc1)Nc1ccc(Cl)c(Cl)c1,i,i,82,i,i
COc1ccc(-n2ncc3c(Nc4cccc(C)c4)ncnc32)cc1,38,nt,nt,nt,i
COC(=O)c1sc2cc(C(F)(F)F)cnc2c1-c1cccnc1,i,i,i,i,nt
COc1ccnc(Oc2ccc(F)cc2)c1C(=O)N/C=N/OCc1ccc(F)cc1Cl,i,i,i,i,nt
CS/C(=N\S(=O)(=O)c1ccc(Cl)cc1)c1ccccc1,i,i,i,i,nt
O=C(CSc1n[nH]c(-c2cccs2)n1)NCc1ccc2c(c1)OCO2,11.8,i,i,i,i
Cc1ccc(C(=O)NC(C)c2ccccc2)o1 (stereo unspecified),34.4,i,i,i,i
O=C(CSc1ccccc1C(=O)O)NCc1ccc(Cl)cc1,40,nt,nt,nt,nt
Cc1ccc2[nH]c(=O)c(CN(Cc3cccs3)Cc3nnnn3CC3CCCO3)cc2c1 (stereo unspecified),i,i,i,i,i
CCCCOc1ccc(C(=O)N2CCCC2C(=O)O)cc1 (stereo unspecified),48,i,i,i,nt
Cc1cccc(-c2noc(CCCC(=O)Nc3cccnc3)n2)c1,+,i,i,i,nt
CC1(C)CC(=O)C2=C(C1)Nc1ccccc1N=C2,i,i,i,i,i
CCCN(CCC)C1=CC(=[N+]2CCCC2)CC(C)(C)C1,i,nt,nt,nt,nt
Cc1cccc(C(=O)NNC(=O)CCC(=O)Nc2cccc(Cl)c2C)c1,35,nt,nt,nt,nt
COc1ccccc1Nc1nc(N)nc(CSc2ncccn2)n1,i,i,i,i,nt
O=C1CC(=O)C(n2cncn2)C(c2ccc(Cl)cc2Cl)C1 (stereo unspecified),22.1,nt,nt,nt,nt
Cc1nn(S(=O)(=O)c2cccs2)c(C)c1Sc1ccc([N+](=O)[O-])cc1,i,i,i,i,nt
CSc1nc(NC(C)=O)nc(C)c1Br,i,i,i,i,i
Cc1ncc(CO)c2cc(C(N)=O)c(=Nc3ccccc3)oc12,48.1,35.9,i,i,i
CNS(=O)(=O)c1cccc(C(=O)OCC(=O)N2CCc3ccccc3C2)c1,i,i,i,i,i
Cc1cc(N/C=C\c2nnnn2-c2ccc(F)cc2)no1,34,nt,nt,nt,nt
CCOC(=O)n1c(=O)n(Cc2c(Cl)cccc2Cl)c2ccccc21,i,i,i,i,nt
Cc1ccccc1N1C(S)=C(C#N)C(=O)NC12CCCCC2,i,nt,nt,nt,nt
CC1(C)CC(=O)CC(C)(C)N1OC(=O)c1ccccn1,i,i,i,i,i
SMILES,Measles CPE,cytoskel mod,sEH inhibitor,sEH act,Candida biofilm
CCOC(=O)C1=C(CC)OC(N)=C(C#N)C1c1ccc(NC(C)=O)cc1 (stereo unspecified),31,nt,nt,nt,nt
CC(=O)c1c(C)[nH]c(C(=O)NCCc2cccc(C)c2)c1C,i,i,i,i,i
CCOc1ccc(C2c3cc(OC)c(OC)cc3CC(=O)N2c2ccc(OC)cc2)cc1 (stereo unspecified),i,i,i,i,nt
CCCCOc1ccc(OCCCC)c2c1NC1(N2)C(=O)N(C(C)=O)c2ccccc21,i,i,i,i,i
CCNC(=S)NNC(=O)C1CCCCC1,28,i,i,i,nt
O=C(NC1CCCCC1)C1CCN(S(=O)(=O)N2CCCCCC2)CC1,i,i,i,i,i
Cc1nc2nc(C)c(CCC(=O)N3CCc4ccccc43)c(C)n2n1,i,i,nt,nt,i
CCOc1ccc(NC(=O)N2CCC(c3ccc(C)cc3)C2)cc1 (stereo unspecified),i,i,82,i,i
CC(=O)OC1=C(C#N)Cn2ccc3cccc1c32,57.5,i,i,i,i
CCc1ccc(NC(=O)N(CCOC)C2CCN(C(C)=O)CC2)cc1,65,i,i,i,i
Cc1ccc(-n2c(C)cc(/C=c3/sc4nc5ccccc5n4c3=O)c2C)cc1,i,nt,i,i,i
Cc1cccc(CSC2=CS(=O)(=O)c3ccccc3N2)c1,42,i,i,i,nt
N=c1oc2c3c4c(cc2cc1C(=O)Nc1ccccc1)CCCN4CCC3,i,43,i,i,nt
N#Cc1c(Sc2ncc(C(F)(F)F)cc2Cl)nsc1C/C=N\OCc1c(F)cccc1Cl,i,i,i,i,i
O=C1C(=O)N(O)C2CCCCC2N1O (stereo unspecified),i,nt,nt,nt,nt
